FBW7 act: activators of human E3 ligase FBW7; AID 1259310; Q969H0; normalized activity (activation), % at 26.1 µM; AlphaScreen FBW7–phospho-cyclin E peptide binding, activator screen; 0.13% of 650,000 active; in the data active means normalized activity above about 1.9%;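 further: purified mutant Fbw7 with reduced substrate affinity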
TEAD-YAP block: TEAD-YAP interaction inhibition; HEK-TIYL cells, TEAD-Gal4/YAP UAS-luciferase luminescence; inhibition, % at 9.12 µM; 1.4% of 640,000 active; in the data active means inhibition above about 32%;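 further: 0% = median of test compound wells and 100% = reference inhibitor wells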
GPR151 ag: human GPR151 activation. PathHunter beta-arrestin GPR151 cells, luminescence. Q8TDV0. activation, % at 11.2 µM. 1% of 650,000 active; in the data active means activation above about 4.9%;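 further: 0% = median of compound wells and 100% = cells with positive control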
MITF primary: blocks human microphthalmia-associated transcription factor. O75030. AlphaScreen MITF homodimerization, bead proximity signal. inhibition, % at 2.6 µM. 0.91% of 650,000 active. AID 1259374; in the data active means inhibition above about 50%;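 further: 0% = vehicle wells with protein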
Target sequence (O75030 whole entry, looked up): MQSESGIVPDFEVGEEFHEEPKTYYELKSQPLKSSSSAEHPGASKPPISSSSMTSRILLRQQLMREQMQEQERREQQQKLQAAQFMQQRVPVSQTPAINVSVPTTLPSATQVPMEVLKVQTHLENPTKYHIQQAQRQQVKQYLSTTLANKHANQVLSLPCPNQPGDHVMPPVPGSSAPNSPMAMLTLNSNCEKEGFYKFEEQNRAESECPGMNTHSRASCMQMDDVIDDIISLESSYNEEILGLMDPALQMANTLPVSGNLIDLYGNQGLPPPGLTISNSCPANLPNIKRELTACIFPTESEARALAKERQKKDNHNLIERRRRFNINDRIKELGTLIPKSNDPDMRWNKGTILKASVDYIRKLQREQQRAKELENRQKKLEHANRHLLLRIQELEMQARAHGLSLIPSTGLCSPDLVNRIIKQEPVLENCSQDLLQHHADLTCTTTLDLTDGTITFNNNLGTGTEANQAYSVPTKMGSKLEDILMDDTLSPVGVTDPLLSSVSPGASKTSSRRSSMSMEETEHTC
Active calls of the source: *. Compounds with a hit are over-represented: about 3.5% of the library has one in this group of screens.

SMILES | FBW7 act | TEAD-YAP block | GPR151 ag | MITF primary
CCN(CC)CCNc1c2c(nc3nnnn13)CCCC2 | 0 | 3 | 0 | 11
Cc1ccc(C2CC(=O)C=C(O)C2)cc1 (centres undefined) | 0 | -1 | -1 | -3
COc1ccc(O)c(/C=N/NC(=O)COc2ccccc2C#N)c1 | 0 | 11 | 0 | 9
NNC(=O)c1cncn1-c1ccccc1 | 0 | 37* | 0 | -16
O=C(CCCCC(=O)N/N=C/c1ccccc1O)N/N=C/c1ccccc1O | -1 | 40* | 1 | 7
Cc1ccccc1OCCCC(=O)Nc1nnc(C(C)C)s1 | 0 | 6 | 2 | -14
CC(C)CCNS(=O)(=O)c1ccc(Oc2ccc(S(=O)(=O)NCCC(C)C)cc2)cc1 | 1 | 33* | 0 | 10
Cc1ccc(OCC(=O)Nc2ccc(-c3nc4cc(C)ccc4o3)cc2)c(C)c1 | 0 | -1 | -1 | 10
O=C(N/N=C/c1ccc2ccccc2c1)c1ccc(O)cc1O | 0 | 37* | 3 | -7
CC(=O)NC1(c2ccc(C)cc2)CCN(CC(=O)NC2CC2)CC1 | 0 | -7 | 0 | -1
O=C(Nc1cccc(-c2cn3c(n2)SCC3)c1)c1ccc(F)cc1 | 0 | -8 | -1 | 9
O=C(CN1C(=O)c2ccccc2S1(=O)=O)c1ccccc1 | 1 | 54* | -1 | 11
COc1ccc(Cl)cc1NC(=O)C(C)N1C(=O)c2ccccc2S1(=O)=O (centres undefined) | 0 | 4 | -1 | 7
CSc1ccccc1NC(=O)CNCC(C)O (centres undefined) | 0 | -6 | 0 | 28
O=C(O)c1ccc([C@@H]2Nc3c(F)cccc3[C@@H]3C=CC[C@@H]32)cc1 | -1 | 2 | 1 | 70*
O=C(Nc1nc2ccc([N+](=O)[O-])cc2s1)c1cc(=O)c2ccccc2o1 | 0 | 2 | 0 | -6
CCCCN(CCCC)C(=O)Cc1cccs1 | 0 | 44* | 1 | 0
COc1ccc2ccccc2c1/C=C1\SC(=Nc2ccc(C)cc2)NC1=O | 0 | 53* | -1 | -3
CC(C)N(CCNc1nc(-c2ccc(N3CCOCC3)nc2)nc2c1ncn2-c1ccsc1)C(C)C | 0 | 43* | 0 | 6
COc1cccc(Nc2nnc(SCC(=O)NNC(=O)c3ccccn3)s2)c1 | -1 | 79* | 0 | 11
N#CCCN(C(=O)CCl)c1cccc(Cl)c1 | 0 | 74* | 0 | 3
Cc1occc1C(=O)N1CCC(Oc2ccc(C(=O)NCCc3ccccc3)cc2)CC1 | 0 | 11 | 0 | 4
COc1ccc(-c2cc(C(F)(F)F)n3nc(C(=O)Nc4ccc5c(c4)CCC5)cc3n2)cc1 | 0 | -3 | -1 | 0
O=C1NC(=O)N(Cc2ccco2)C(=O)/C1=C\c1ccc(-c2ccc(Br)cc2)o1 | 0 | 0 | 0 | 70*
CC1Cc2ccccc2N1S(=O)(=O)c1ccc2c(c1)oc(=O)n2C (centres undefined) | 0 | 49* | 1 | -3
SMILES | FBW7 act | TEAD-YAP block | GPR151 ag | MITF primary
CC1=C(C(=O)OCCOc2ccccc2)C(c2ccc(Cl)cc2)C2=C(CC(c3ccc(Cl)cc3)CC2=O)N1 (centres undefined) | 0 | 11 | -1 | -9
COc1cccc(C2C3=C(CC(c4ccc(Cl)cc4)CC3=O)Nc3ccccc3N2C(=O)C(F)(F)F)c1 (centres undefined) | 0 | 13 | 0 | 3
C=CCNC(=S)NNc1nc(N2CCCC2)nc(N2CCCC2)n1 | 0 | 7 | 0 | 3
CC(N)(Cc1ccc(O)c(O)c1)C(=O)O (centres undefined) | 0 | 0 | 1 | 56*
CCN(CC)c1nc(NCCc2ccc(O)cc2)nc(Nc2ccc3ncccc3c2)n1 | 0 | -7 | 4 | 1
O=C(Oc1cc(O)cc2c1C[C@@H](OC(=O)c1cc(O)c(O)c(O)c1)[C@@H](c1cc(O)c(O)c(O)c1)O2)c1cc(O)c(O)c(O)c1 | 0 | -2 | -1 | 62*
CCOc1cccc2c1OC1(C)CC2NC(=O)N1c1cccc(F)c1 (centres undefined) | 4.4* | 11 | 3 | -5
Oc1ccc(C=Nc2cccc3cnccc23)c(O)c1O | -1 | 8 | 2 | 61*
c1cc(Nc2nc(Nc3ccc4c(c3)OCO4)c3[nH]cnc3n2)ncn1 | 27* | -27 | 0 | 9
O=C(O)CCNC(=O)Cc1c(F)cccc1Cl | 0 | -1 | 0 | 3
Cc1ccnc(Nc2nc(-c3cccs3)cs2)c1 | 0 | -30 | -1 | 26
Cn1ccnc1C1(O)CCN(CC(=O)Nc2ccccc2N2CCCCC2)CC1 | 0 | 0 | 0 | 4

Screening results: PubChem, The Scripps Research Institute Molecular Screening Center
